We go through 18 compounds from PubChem BioAssay (Tox21).

The nature of experiment [1]: qHTS assay to identify small molecule antagonists of the sonic hedgehog signaling (Shh) pathway (AID 1259369; calls by dose curve; further: nearly all actives have a fitted effect of over 45% in size; further: potency means the concentration at half of the fitted maximal effect). Summed up:
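For antagonist detection, the reporter line received test compounds together with conditioned medium, incubated 24hr at 37 C, 5% CO2, then luminescence was recorded following 30min room-temperature luciferase reagent incubation.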
On the technique in general: In qHTS, concentration-response curves come from the screen itself.

Experiment [2] addresses Estrogen receptor beta (Homo sapiens) (UniProt Q92731). Description: qHTS assay to identify small molecule agonists of the estrogen receptor beta (ER-beta) signaling pathway (AID 1259377; active means well fitted activation curve with a large enough effect in the signal ratio in the repeat runs, not every such curve was filed as active; the % refers to the signal ratio). In outline: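 A UAS-controlled beta-lactamase reporter in ER-beta-UAS-bla HEK293T cells reports receptor activation. Compounds act for 16 hr at 37C in 2% charcoal-stripped serum, and a FRET substrate is read by fluorescence after 2 hours.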

Experiment [3] has the same target. Briefly: qHTS assay to identify small molecule antagonists of the estrogen receptor beta (ER-beta) signaling pathway (AID 1259378; active means well fitted inhibition curve with a large enough effect in the signal ratio in the repeat runs, not every such curve was filed as active; the % refers to the signal ratio; further: potency means the concentration at half of the fitted maximal effect). In outline:
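Antagonist mode: compounds added to beta-lactamase reporter HEK293T ER-beta-UAS cells stimulated with E2 (1nM final), 16 hr at 37C. LiveBLAzer B/G FRET substrate, 2 hours room temperature, fluorescence read-out.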

The nature of experiment [4]: qHTS assay to identify small molecule agonists of the androgen receptor (AR) signaling pathway in the presence of an antagonist - cell viability counter screen (AID 1259379). Further: nearly all actives have a fitted effect of over 25% in size. Further: potency means the concentration at half of the fitted maximal effect.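 On activity change, negative = cytotoxicity: MDA-kb2 human breast cancer cells carrying an MMTV luciferase reporter; series mostly up to about 92 µM.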 Summed up: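 Seed MDA-kb2 at 3,000 cells/well; incubate 5 hr, 37C, 0% CO2. Add nilutamide to 3.0uM final, then pin compounds at 15 concentrations. Incubate 16 hr. Add CellTiter-Fluor at 15 hr, read fluorescence after 1 hr.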

Experiment [5] in a line: qHTS assay to identify small molecule agonists of the estrogen receptor beta (ER-beta) signaling pathway - cell viability counter screen (AID 1259380). Further: nearly all actives have a fitted effect of over 30% in size. Further: potency means the concentration at half of the fitted maximal effect. In outline:
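CellTiter-Glo read, 30 min RT, same wells as bla assay; cells ER-beta-UAS-bla HEK293T; 16 hr compound, 37C; medium 2% charcoal-stripped FBS.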

Experiment [6] can be described thus: qHTS assay to identify small molecule antagonists of the estrogen receptor beta (ER-beta) signaling pathway - cell viability counter screen (AID 1259382). Further: nearly all actives have a fitted effect of over 55% in size. Further: potency means the concentration at half of the fitted maximal effect.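 On activity change, negative = cytotoxicity: HEK293T cells carrying ER-beta-UAS-bla reporter stimulated with estradiol; series mostly up to about 92 µM.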 In outline: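 In this multiplexed counter screen, cells were seeded at 2,000 per well in medium with 2% charcoal-stripped FBS and incubated 6 hr before compound and 1nM final E2 were added. Sixteen hours later, ATP-based luminescence reported viability.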

Experiment [7] in a line: qHTS assay to identify small molecule agonists or antagonists of the thyroid stimulating hormone receptor (TSHR) signaling pathway - wild type cell line counter screen (AID 1259384; calls by dose curve; further: potency means the concentration at half of the fitted maximal effect). In outline: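 Counter screen in untransfected Hek293: compounds (15-point titration, triplicate) plus phosphodiesterase inhibitor Ro20-1724 added after 18 h plating; 30 min RT. Intracellular cAMP via competitive d2/cryptate immunoassay, 1 h incubation.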

For experiment [8], the target named is Thyrotropin receptor (Homo sapiens) (UniProt P16473). Briefly: qHTS assay to identify small molecule antagonists of the thyroid stimulating hormone receptor (TSHR) signaling pathway (AID 1259385; calls by dose curve; further: nearly all actives have a fitted effect of over 20% in size). In outline:
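Antagonist mode: compound-treated TSHR-expressing HEK293 cells were stimulated with 1.5 ng/mL TSH (final) in presence of Ro20-1724 for 30 min at RT. HTRF cAMP detection after 1 h; each compound tested at 15 concentrations, triplicate.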

Experiment [9] can be described thus: qHTS assay to identify small molecule agonists of the estrogen receptor alpha (ER-alpha) signaling pathway in the presence of an antagonist - cell viability counter screen (AID 1259386).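 Further: cells exposed to compounds for 22 h at 37 °C before the viability read; nearly all actives have a fitted effect of over 30% in size.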 Further: potency means the concentration at half of the fitted maximal effect. On activity change, negative = cytotoxicity: series mostly up to about 92 µM. Summed up: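 Viability counter screen using VM7Luc4E2 (full-length ER-alpha, four ERE-luciferase). The cells were treated with compounds alongside ICI-182,780 10.0nM for 22hr, and live-cell protease fluorescence was quantified with CellTiter-Fluor.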

Experiment [10] has as its target Estrogen receptor (Homo sapiens) (UniProt P03372). Description: qHTS assay to identify small molecule agonists of the estrogen receptor alpha (ER-alpha) signaling pathway in the presence of an antagonist (AID 1259383; calls by dose curve; further: top concentration of the series differs between compounds; nearly all actives have a fitted effect of over 15% in size). Summed up: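 Stably transfected VM7Luc4E2 reporter cells, kept 5 days in charcoal-stripped serum, received ICI-182,780 at 10.0nM final before compound addition. Following 22hr incubation at 37C and 5% CO2, luciferase signal was read by luminescence.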

“And” between values parts separate entries of the source, which are not always exact repeats. Identical values can stand only once. Records with an inconclusive call do not appear. The source holds several records for some structures; these can differ, active in one and inactive in another. The source made the active and inactive calls. Unless noted, the call rests on the fitted dose curve; in most records, active means well fitted curve in the direction sought with a large enough effect in the repeat runs; inconclusive means weak or mixed curves; inactive means no such curve, though single readings can be large; an effect the other way counts as inactive or inconclusive.
On the % scale 0 is the no-effect control and ±100 the full control effect.

Sequence of Estrogen receptor (Homo sapiens) (P03372 whole entry, looked up): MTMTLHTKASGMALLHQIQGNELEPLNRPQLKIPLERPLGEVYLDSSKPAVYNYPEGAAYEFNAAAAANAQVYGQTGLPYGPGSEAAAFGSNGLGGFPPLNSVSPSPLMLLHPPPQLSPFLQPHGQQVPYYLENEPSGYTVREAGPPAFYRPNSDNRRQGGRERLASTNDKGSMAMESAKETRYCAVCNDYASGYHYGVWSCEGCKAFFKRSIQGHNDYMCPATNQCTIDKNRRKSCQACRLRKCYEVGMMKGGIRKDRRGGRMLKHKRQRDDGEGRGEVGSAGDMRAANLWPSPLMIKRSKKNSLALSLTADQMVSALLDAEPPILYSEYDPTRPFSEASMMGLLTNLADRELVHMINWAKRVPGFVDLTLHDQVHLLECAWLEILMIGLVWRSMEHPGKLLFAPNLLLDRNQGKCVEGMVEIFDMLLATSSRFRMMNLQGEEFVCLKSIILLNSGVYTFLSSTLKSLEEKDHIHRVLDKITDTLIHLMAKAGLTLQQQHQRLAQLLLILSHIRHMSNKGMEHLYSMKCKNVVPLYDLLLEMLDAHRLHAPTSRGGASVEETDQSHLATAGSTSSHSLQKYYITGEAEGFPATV
Sequence of Thyrotropin receptor (Homo sapiens) (P16473 whole entry, looked up): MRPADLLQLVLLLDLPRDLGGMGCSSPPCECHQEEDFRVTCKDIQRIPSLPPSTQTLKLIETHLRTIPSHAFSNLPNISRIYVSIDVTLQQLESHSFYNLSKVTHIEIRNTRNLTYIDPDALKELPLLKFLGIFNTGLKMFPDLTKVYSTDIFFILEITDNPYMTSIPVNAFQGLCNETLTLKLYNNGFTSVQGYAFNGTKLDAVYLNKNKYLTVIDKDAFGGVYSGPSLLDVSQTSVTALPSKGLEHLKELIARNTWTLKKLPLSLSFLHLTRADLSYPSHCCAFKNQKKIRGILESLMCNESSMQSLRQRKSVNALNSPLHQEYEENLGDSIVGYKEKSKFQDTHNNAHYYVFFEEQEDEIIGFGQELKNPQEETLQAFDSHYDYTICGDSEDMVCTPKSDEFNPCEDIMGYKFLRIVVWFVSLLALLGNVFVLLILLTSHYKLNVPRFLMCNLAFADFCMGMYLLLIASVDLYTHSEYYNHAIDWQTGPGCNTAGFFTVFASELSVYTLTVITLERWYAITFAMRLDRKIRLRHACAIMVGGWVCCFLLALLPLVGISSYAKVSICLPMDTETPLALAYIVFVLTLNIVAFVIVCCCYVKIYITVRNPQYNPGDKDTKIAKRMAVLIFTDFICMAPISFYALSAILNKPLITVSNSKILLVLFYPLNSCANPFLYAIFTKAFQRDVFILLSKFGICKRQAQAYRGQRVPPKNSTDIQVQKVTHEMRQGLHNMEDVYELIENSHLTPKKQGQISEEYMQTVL
Sequence of Estrogen receptor beta (Homo sapiens) (Q92731 whole entry, looked up): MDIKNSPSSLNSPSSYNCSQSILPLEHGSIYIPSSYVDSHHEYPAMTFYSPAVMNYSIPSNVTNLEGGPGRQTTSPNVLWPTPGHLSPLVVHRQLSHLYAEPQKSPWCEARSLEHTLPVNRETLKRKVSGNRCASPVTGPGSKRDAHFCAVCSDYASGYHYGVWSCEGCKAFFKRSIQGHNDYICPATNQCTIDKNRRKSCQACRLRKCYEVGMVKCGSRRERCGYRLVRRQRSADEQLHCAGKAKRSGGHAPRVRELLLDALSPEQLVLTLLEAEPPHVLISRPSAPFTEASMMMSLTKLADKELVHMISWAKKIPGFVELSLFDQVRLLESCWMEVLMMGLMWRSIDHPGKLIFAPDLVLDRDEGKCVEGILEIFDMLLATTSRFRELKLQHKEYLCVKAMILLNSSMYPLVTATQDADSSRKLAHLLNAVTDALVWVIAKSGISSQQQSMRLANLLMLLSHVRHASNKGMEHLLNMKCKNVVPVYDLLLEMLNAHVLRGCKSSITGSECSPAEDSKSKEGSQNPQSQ

In the case of `O=C(O)CC(O)C(=O)O` (stereo not drawn), the Potency result in experiment [1], in experiment [2], in experiment [3], in experiment [4], in experiment [5] and in experiment [6] was “inactive” each time. The Potency result in [7], in [8] and in experiment [9] was “inactive” throughout.

As for `CN(C)CCOC(c1ccccc1)c1ccccc1`, the Potency entry in experiment [1], in experiment [2], in experiment [3], in experiment [4], in [5] and in experiment [6] was “inactive” each time. Further, the Potency result in experiment [10], in experiment [7], in experiment [8] and in experiment [9] was “inactive” each time.

As to `C/C=C/C=C/C(=O)O`, the Potency entry in [1], in experiment [2], in experiment [3], in experiment [4], in [6] and in experiment [7] was “inactive” each time. Besides, the Potency result in experiment [8] and in experiment [9] was “inactive” in each case. Further, the activity change, negative = cytotoxicity in [5] was -4.84% [at 8.39 µM] (inactive).

For the compound `CCN(CC)C(=O)c1cccc(C)c1`, the Potency entry in experiment [1], in [2], in experiment [3], in experiment [4], in experiment [5] and in experiment [6] was “inactive” throughout. Further, the Potency result in experiment [7], in experiment [8] and in [9] was “inactive” throughout.

`CCCCCCCCCCCCCCCC[N+](C)(C)Cc1ccccc1`: the Potency in experiment [1] was 1.78 µM (active) and 6.98 µM (active) and 150 nM (active); in experiment [4], 35.5 µM (active) and 55.5 µM (active); in [5], 14.1 µM (active) and 22.1 µM (active) and 11.9 µM (active); in experiment [6], 35.5 µM (active) and 17.5 µM (active) and 10.6 µM (active). For the same compound, the Potency entry in experiment [2] and in experiment [9] was “inactive” in each case.

As for `Nc1ccc(S(N)(=O)=O)cc1`, the Potency entry in experiment [1], in experiment [2], in experiment [3], in experiment [4], in experiment [5] and in experiment [6] was “inactive” each time. Also, the Potency entry in experiment [7], in experiment [8] and in experiment [9] was “inactive” throughout.

`O=CC(=O)c1ccccc1`: the Potency entry in experiment [1], in [2], in experiment [3], in experiment [4], in [5] and in experiment [6] was “inactive” each time. Also, the Potency entry in [7] and in [9] was “inactive” each time.

With `COc1ccc(C(Cl)=C(c2ccc(OC)cc2)c2ccc(OC)cc2)cc1`, the Potency result in experiment [1], in experiment [2], in [4], in experiment [5], in experiment [6] and in experiment [9] was “inactive” each time. Further, the Potency in experiment [3] was 433 nM (active) and 668 nM (active).

As to `NS(=O)(=O)c1cc2c(cc1Cl)NCNS2(=O)=O`, the Potency result in [1], in [2], in experiment [3], in [4], in experiment [5] and in experiment [6] was “inactive” in each case. The Potency entry in experiment [10], in experiment [7], in experiment [8] and in experiment [9] was “inactive” in each case.

Turning to `Cc1cn([C@H]2C=C[C@@H](CO)O2)c(=O)[nH]c1=O`, the Potency result in experiment [1], in experiment [2], in experiment [3], in [4], in experiment [5] and in experiment [6] was “inactive” each time. The Potency result in experiment [7], in experiment [8] and in experiment [9] was “inactive” in each case.

Consider `CCc1nc(N)nc(N)c1-c1ccc(Cl)cc1`, for which the Potency is 17.5 µM (active) and 27.3 µM (active) in [1]; 21.7 µM (active) and 18.8 µM (active) in experiment [5]. Moreover, the Potency result in experiment [2], in [4], in experiment [6] and in experiment [9] was “inactive” each time.

`CCOc1ccc(NC(C)=O)cc1`: the Potency result in experiment [1], in [2], in [3], in [4], in experiment [5] and in [6] was “inactive” each time. Further, the Potency entry in experiment [7], in [8] and in [9] was “inactive” in each case.

Regarding `O=c1[nH]cc(F)c(=O)[nH]1`, the Potency result in experiment [1], in experiment [2], in [3], in experiment [4], in [7] and in experiment [8] was “inactive” each time. Further, the Potency result in experiment [9] is “inactive”. Moreover, the Potency in experiment [5] was 10.1 µM (active) and 12.5 µM (active) and inactive; in [6], 14.2 µM (active) and inactive.

In the case of `CC(C)C(=O)Nc1ccc([N+](=O)[O-])c(C(F)(F)F)c1`, the Potency in experiment [1] is 17.7 µM (active); in experiment [3], 54.5 µM (active) and inactive; in [5] it was “inactive and 24.3 µM (active)”. Besides, the Potency entry in [2], in [6], in experiment [7] and in experiment [8] was “inactive” throughout.

Take `CN(C)CCOC(C)(c1ccccc1)c1ccccn1` (stereo not drawn): the Potency result in [1], in [2], in experiment [3], in [4], in experiment [5] and in experiment [6] was “inactive” throughout. In addition, the Potency result in experiment [7], in experiment [8] and in experiment [9] was “inactive” in each case.

With `C=C(C)C(=O)OCC(C)O` (stereo not drawn), the Potency result in [1], in experiment [2], in [3], in experiment [4], in experiment [5] and in experiment [6] was “inactive” throughout. For the same compound, the Potency entry in [7], in [8] and in [9] was “inactive” throughout.

On to `CC(C)NCC(O)c1ccc(O)c(O)c1` (stereo not drawn), for which the Potency entry in experiment [1], in experiment [2], in [3], in experiment [4], in experiment [5] and in experiment [6] was “inactive” in each case. Besides, the Potency entry in [8] is “inactive”. The Potency is 4.98 nM (active) and 5.87 nM (active) and 5.7 nM (active) in experiment [7]; 54.5 µM (active) in experiment [9].

Take `NC(=O)c1cccnc1`: the Potency entry in experiment [1], in experiment [2], in experiment [3], in experiment [4], in experiment [5] and in [6] was “inactive” in each case. The Potency entry in experiment [7], in experiment [8] and in [9] was “inactive” throughout.
